HCV inhibitor: blocks hepatitis C virus. AID 651820. hit rate 3.4% among 340,000. Potency, µM (top dose mostly 41.8 µM), for inactives: at the top dose activity change, negative = inhibition, actives largely listed as inhibitors. Huh7.5.1 HCVcc-Cre infection, luciferase reporter, 44 h; active = well fitted inhibition curve with a large enough effect; inconclusive = small, poorly fitted or top-dose-only effect, or another doubt; inactive = no such curve, though single readings can be large or run the other way; also: potency is read from the fitted curve at half-maximal effect; % is scaled to controls: 0 for no effect and ±100 for the full control effect
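Compounds are dispensed onto cells plated 4 h earlier at 1,000 per well, with HCVcc-Cre virus (about 0.5 moi) added next. Following 44 h of culture, luminescent signal is measured for 15 sec after 15 min with substrate at room temperature.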
Cycloheximide cs: counter-screen for Shiga toxin inhibitors: cycloheximide protein synthesis inhibition; max response, %; cell reporter, cycloheximide protein synthesis inhibition counterscreen; hit rate 12% among 300,000; AID 2314; in the data active = max response mostly above about 13%, no sharp cut-off; inactive = mostly below about 14%; also: read at 38.3 µM for the half of the compounds with a filed dose; 0% is about no effect
FMDV antiviral: antivirals against foot and mouth disease virus; hit rate 1.2% among 410,000; FMDV antiviral cell-based qHTS; Potency, µM (doses to about 57.9 µM), without a hit: top-dose activity change, negative = inhibition, hits mostly inhibitors; AID 1159524; calls by dose curve; tested in HEK293T cells; also: read-out not given here; potency is read from the fitted curve at half-maximal effect; % is scaled to controls: 0 for no effect and ±100 for the full control effect; nearly all actives have a fitted effect of over 45% in size
Lassa entry inh: blocks Lassa virus binding to or entry into cells; Potency, µM (doses to about 37.9 µM), inactives show at the highest dose activity change, negative = inhibition, actives largely listed as inhibitors; hit rate 1.2% among 300,000; Lassa virus pseudotype entry inhibition, cell reporter; AID 540256; calls by dose curve; tested in HEK293 cells; also: potency is read from the fitted curve at half-maximal effect; % is scaled to controls: 0 for no effect and ±100 for the full control effect; nearly all actives have a fitted effect of over 50% in size
Marburg entry inh: inhibitors of Marburg virus binding or cell entry | hit rate 1.8% among 300,000 | Marburg virus pseudotyped entry inhibition, cell reporter | AID 540276 | Potency, µM (titrated, usually from 37.8 µM), for the others: at the top dose activity change, negative = inhibition, usual class: inhibitors; calls by dose curve; tested in HEK293 cells; also: potency is read from the fitted curve at half-maximal effect; % is scaled to controls: 0 for no effect and ±100 for the full control effect
Shiga toxin inh: Shiga toxin inhibition; Vero cells, Shiga toxin protein synthesis inhibition reporter; inhibition, % at 38.7 µM; hit rate 9.2% among 290,000; in the data active = inhibition mostly above about 28%, no sharp cut-off; inactive = mostly below about 43%; also: 0% is about no effect
The depositor's hits bear a star; ? = inconclusive; nt = no result given; + = active, no number; ! = repeats disagree; [ ] = remark or other dose. This is a sample that favours compounds with a hit; in the whole collection about 13% have one here.

SMILES	HCV inhibitor	Cycloheximide cs	FMDV antiviral	Lassa entry inh	Marburg entry inh	Shiga toxin inh
CCS(=O)(=O)N1CCN(c2ccccc2)CC1	20.9%	1.0	-9.0%	25.8%	-17.0%[46.1 µM]	-3.1
O=C(NC1=NCCS1)c1ccc(Cl)c(Cl)c1	-20.3%	47.5*	-7.7%	?	?	67.9*
CN(C)C(=O)c1ccc(-c2nc(-n3ccnc3)c3ccccc3n2)cc1	nt	nt	6.7%	nt	nt	nt
Cc1ccc(CCN=c2c([N+](=O)[O-])nn(-c3ccccc3)n2O)cc1	-27.0%	7.0	-20.5%	-1.9%	2.5%[46.1 µM]	23.3
CN(c1ccc(OCC(=O)OCC(=O)NC2CCCC2)cc1)S(=O)(=O)c1ccc2ccccc2c1	1.6%	4.8	5.2%	-1.0%[46.1 µM]	0.4%[46.1 µM]	-5.9
O=C(NN=Cc1ccc(F)cc1)C1CC1	9.2%	nt	3.0%	-2.3%[46.1 µM]	-0.5%[46.1 µM]	nt
c1ccc2c(c1)nc1n2C2(N3CCOCC3)CCCC2C1N1CCOCC1 (stereo unspecified)	4.0%	10.5*	-21.3%	1.9%	11.7%	41.7
O=C(C1CC1)N1CCC(c2nc(-c3ccc(S(=O)(=O)NCC4CCCO4)cc3)no2)CC1 (stereo unspecified)	?	-1.3	?	?	?	-5.5
Cc1ccsc1/C=N/Nc1ccc(F)cc1F	13.3%	43.6*	45.9%	17.0%[46.1 µM]	?	90.6*
COc1ccc(C(=O)N2c3ccccc3C=CC2C#N)cc1 (stereo unspecified)	-12.4%	10.5	0.0%	?	-1.7%	-9.1
Cc1ccc2oc3c(c(=O)c2c1)C(c1ccc(F)cc1)N(c1nc(C)c(C)s1)C3=O (stereo unspecified)	nt	nt	-22.0%	-9.8%[46.1 µM]	9.3%[46.1 µM]	nt
COc1cc(/C=C(\C#N)C(=O)Nc2ccccn2)ccc1O	17.0%	19.1*	74.4%	nt	?	51.6*
CC(C)OCCCNC(=O)c1ccc(-n2c(-c3ccccc3)cc3c2CCCC3)cc1	nt	nt	0.0%	?	nt	nt
Cc1cc(C)cc(NC(=O)NNC(=O)c2cc3occc3[nH]2)c1	6.4%	-7.3	-1.9%	nt	nt	-5.6
COc1ccc(/C=N/n2c(=S)n(C)c3ccccc32)cc1OC	?	5.6	-16.9%	-5.8%	-25.5%	3.1
Cc1ccc(-c2nnc(SCC(=O)NC3CC3)o2)cc1	-0.3%	23.8*	17.4%	16.9%[46.1 µM]	?	60.8*
CCOC(=O)N1CCC(NC(=O)Cc2ccccc2)CC1	7.0%	-1.9	0.2%	nt	nt	2.9
Clc1ccc(/C=N/Nc2nnc(-c3ncc[nH]3)c3ccccc23)cc1	?	34.3*	-8.7%	-16.5%	-24.3%	112.5*
CCOC(=O)N1CCN(C(=O)CSc2nnc(-c3cc(OC)ccc3OC)o2)CC1	10µM*!	-2.5	?	-8.3%	?	14.0
CC(C)(C)c1ccc(C(=O)CC(=O)c2cc(Cl)ccc2O)cc1	11.2µM*	11.9	7.2%	?	-66.5%	52.7
COc1ccc(C(C(=O)NC(C)(C)C)n2c(-c3ccc(-c4ccccc4)cc3)nc3ccccc32)cc1 (stereo unspecified)	nt	nt	20.7%	nt	nt	nt
Cc1nc2cc(-c3cccc(F)c3)nn2c(C)c1CCC(=O)NC(C)c1ccccc1 (stereo unspecified)	nt	nt	-25.2%	-6.9%[46.1 µM]	7.8%[46.1 µM]	nt
COc1cccc(C(=O)NC23CC4CC(CC(C4)C2)C3)c1	12.6%	14.7*	21.3%	1.0%[46.1 µM]	?	17.9
CCOc1cc(C(=O)NCc2ccncc2)cc(OCC)c1OCC	-20.0%	-3.5	-17.4%	-10.8%[14.3 µM]	-8.3%	-7.3
Cc1nc(CC(=O)Nc2nc(-c3ccccc3)cs2)cs1	?	28.8*	-2.2%	?	-25.2%[46.1 µM]	80.3*
SMILES	HCV inhibitor	Cycloheximide cs	FMDV antiviral	Lassa entry inh	Marburg entry inh	Shiga toxin inh
c1ccn2c(SCc3ccc4c(c3)OCCO4)nnc2c1	-2.4%	51.3*	46.1%	nt	nt	98.1*
Cc1ccccc1NC(=O)c1csc2c1CCCC2	5.8%	40.7*	46.0%	25.3%	?	100.0*
CSc1ncccc1C(=O)OCC(=O)c1cc(C)n(CC2CCCO2)c1C (stereo unspecified)	17.8%	38.8*	?	?	-11.5%[46.1 µM]	56.0*
CCC1CCCCN1c1nc2c(C=O)c(C)nn2c2ccccc12 (stereo unspecified)	10µM*	-1.3	-23.4%	?	?	-5.5
O=C(O)CCC(=O)NNC(=O)COc1ccc2ccccc2c1Br	17.2%	-1.9	2.2%	?	10.4%[46.1 µM]	17.1
O=c1ccc2cc(S(=O)(=O)Nc3ccc(OC(F)(F)F)cc3)ccc2[nH]1	nt	nt	-13.4%	-8.9%[46.1 µM]	nt	nt
S=C(NCc1ccco1)Nc1ccc(Br)cc1Cl	-2.6%	18.3*	58.9%	8.1%	-14.5%[46.1 µM]	28.2
CCOc1ccc(N(CC(=O)NC(C(C)C)C(C)C)S(=O)(=O)c2ccc(OC)c(OC)c2)cc1	10µM*	-2.7	-7.7%	nt	nt	15.6
COc1ccccc1NS(=O)(=O)c1cc(C)ccc1C	-5.9%	0.6	51.6%	0.1%	10µM*	0.8
CCC(=O)c1cc(F)c(N2CCN(C(=O)c3ccco3)CC2)cc1C	2.6%	24.2*	-16.0%	nt	nt	45.2*
COc1cccc(CN(C)CC(=O)Nc2cc3oc4ccccc4c3cc2OC)c1	15.8µM*	5.3	2.2%	4.4%	?	-6.7
O=C(NNc1nc2ccccc2s1)Nc1ccccc1	13.1%	37.0*	36.6%	?	?	28.8*
Cc1cccc(C(=O)NNC(=O)c2csc(N3CCOCC3)n2)c1C	1.4%	nt	-12.8%	2.2%	2.2%	nt
O=C(NN=C1CCCCCC1)c1c[nH]c2ccccc12	10.8%	11.9	24.1%	-5.6%	1.4%	+
COC(=O)C1=C(c2ccc(Cl)c(C(F)(F)F)c2)C[C@@H]2CC[C@H]1N2C(=O)NCCNC(C)=O	9.3%	nt	-6.7%	nt	nt	nt
O=C(Cn1c(=O)c(C(F)(F)F)nc2ccccc21)Nc1cccc(Br)c1	nt	nt	-1.0%	2.4%[46.1 µM]	nt	nt
CN(Cc1ccccc1)CC(O)COc1ccc(CNCc2ccc(Cl)s2)cc1 (stereo unspecified)	?	-1.5	-13.6%	?	2.51µM*	7.2
CCCCC(=O)c1ccc(O)cc1	-4.9%	15.5*	nt	-1.0%	16.1%	42.4
O=C(CSc1c[nH]c2ccccc12)N1CCCc2ccccc21	-29.9%	-1.7	-11.9%	nt	nt	-1.7
Cc1ccc(CC(=O)NCCS(=O)c2ccc(C)cc2)cc1 (stereo unspecified)	5.0%	9.7	-17.8%	1.0%	16.8%[46.1 µM]	-3.0
COCCNS(=O)(=O)c1cc(C)c(C)cc1C	9.7%	-7.9	93.4%	2.5%	?	-11.1
COc1ccc(CCN2C(=O)c3[nH]nc(-c4ccccc4O)c3C2c2ccc(O)c(OC)c2)cc1 (stereo unspecified)	nt	nt	-12.2%	?	-29.3%[46.1 µM]	nt
CC(=O)c1ccc(OC(=O)c2cccs2)cc1	6.1%	-2.3	30.0%	8.9%	-4.5%	-12.7
